Laboratory results from ChEMBL document CHEMBL3988442, “University of Dundee, Small-Polar-MMV Screening Library” (2021).
Among all 53,000 compounds or so, about 900 (1.7%) showed an effect of 50% or more. The list comes from a sample in which strong results are over-represented; it also holds similar structures and randomly drawn compounds.

test system: Mycobacterium tuberculosis; assay: Cornell - Phenotypic assay to identify agents that inhibit growth of Mycobacterium tuberculosis; format: functional; design: scale not given: direction of the effect not stated beside the values; settings: 10 mM as filed; unlikely as a test dose

Structure (SMILES) | Percent Effect [%]
COc1ccc(CN2CC[C@@H]3[C@H]2CCC(=O)N3c2cnn(C)c2)cc1.O=C(O)C(F)(F)F | -0.7852
C=C/C=c1\c(=C/C)oc2c(NCc3ccccc3)ncnc12 | 8.559
CN(Cc1cc2cc(F)ccc2[nH]1)C(=O)C1CC(=O)N(C2CC2)C1 (stereo unspecified) | 52.25
O=C(C1CCCC1)N1CCCC1c1nnc2n1CCCCC2 (stereo unspecified) | -1.073
Cc1cc(NC2CCN(c3ccc(F)cc3)CC2)n2nc(C)cc2n1 | 39.2
Cc1cccc(NC2CCN(C(=O)Nc3ccncc3)CC2)n1 | -35.06
COc1cccc(CN2CCN(c3cccc(C(C)C)n3)CC2)c1F | 57.83
COc1cccc(CN2CCCCCC2c2sccc2C)c1O (stereo unspecified) | 53.6
Cc1cc(NC(=O)NCc2nncn2C)ccc1OC(C)C | -0.4289
CN([C@@H]1CC[C@@H](N2CCCC2)[C@@H]1O)S(=O)(=O)c1ccccc1 | 24.86
Cc1cc(CNc2ccc3nc(C)sc3c2)no1 | 23.73
COc1ncccc1CNC(=O)NC(C)Cn1cccn1 (stereo unspecified) | -6.466
CCN(Cc1ncc(C(C)(C)C)o1)Cc1ccccc1C | -5.269
Cn1cc(-c2csc(N3CCN(C(=O)OC(C)(C)C)CC3)n2)cn1 | 78.03
CC(C)C(=O)N1CCC(c2nc3ccccn3c2NC(C)(C)C)CC1 | 44.44
CNC(=O)NC(=O)CN1CCN(c2ccc(C(=O)OC)cc2)CC1C (stereo unspecified) | -3.666
CCOc1cccc2c1OCC(C(=O)NC(C)Cn1cccn1)=C2 (stereo unspecified) | 7.345
CN1CCCC(c2nccnc2-c2cccc(C(F)(F)F)c2)C1 (stereo unspecified) | 32.41
Cc1nc(CCN2CCC(Oc3ccccc3F)CC2)cs1 | 0.3496
CC(Oc1ccc2c(c1)OCO2)C(=O)N1CCC(c2ncc[nH]2)CC1 (stereo unspecified) | -2.052
Cc1nn(C)c2nc(-c3ccccn3)nc(NC[C@@H]3CCCO3)c12 | 21.74
CNC(=O)c1sc2ccccc2c1C1CCN(c2cc(C)nc(C)n2)C1 (stereo unspecified) | -31.24
CC(=O)Nc1cc(C2CC2)nn1-c1nc(C)c(C)c(=O)[nH]1 | -29.54
CCN1CCc2nc(N3CCOCC3)nc(NC(C)C)c2C1 | 16.58
C1CC(CN2C[C@@H]3C[C@@H](c4nnc(C5CC5)o4)O[C@@H]3C2)C1 | -19.97
CC(C)(C)NC(=O)N1CCCn2nc(C(=O)Nc3ccccc3)cc2C1 | 16.42

Structure (SMILES) | Percent Effect [%]
Cc1cnn(CCNCc2nnc(C3CC3)o2)c1 | -12.52
CCc1ccc2c(C3CN(CC4CCC4)C3)ncn2c1.O=C(O)C(F)(F)F | 77.11
CCCn1ncc(-c2ccnc(N[C@@H]3C[C@@H]4CC[C@H]3C4)n2)c1C | 88.15
Cc1cccc2nc(CNC(=O)N3CCC(N4CC=CC4)C3)cn12 (stereo unspecified) | 20.26
c1csc(N2CCN(c3ncnc4sccc34)CC2)n1 | 8.465
Cc1nc2c(c(NCc3cnc4c(c3)CCC4)n1)CNC2 | 4.431
CCn1cc2c(n1)CN(Cc1ccc(C)o1)CC2COCC1CC1.O=C(O)C(F)(F)F (stereo unspecified) | 32.3
Cc1noc(C2(C)CCN(C(=O)C(C)C)CC2)n1 | -18.49
CN(CCc1nccs1)C(=O)C1(C#N)CCCCC1 | 25.08
O=C1CC(c2ccccc2)c2c(c(C(=O)O)cn2-c2ccccc2)N1 (stereo unspecified) | 15.99
Cc1cc(NCCO)nc2[nH]nc(N)c12 | 15.94
COCCCN(Cc1ccccn1)S(=O)(=O)c1ccc(OC)cc1 | -5.527
COC(=O)c1ccc2c(-c3ccnc(NCCO)n3)c[nH]c2c1 | -4.775
COCC(C)NC(=O)CCSc1ccc(F)cc1 (stereo unspecified) | -22.42
Cc1cc(NC(=O)Cc2ccccc2O)c[nH]c1=O | 77.58
Cn1cc(S(=O)(=O)Nc2c(F)cccc2N2CCCC2)cn1 | -1.726
CN(C)c1cc(C2CCCN(C(=O)c3noc4c3CCCC4)C2)ccn1 (stereo unspecified) | 38.49
Cn1cc(CN2CCCC23CCN(c2nc4ccccc4s2)CC3)cn1 | 13.88
C=C(C)CNc1nc(CS(=O)(=O)c2ccccc2)cs1 | 8.279
O=C(Nc1ccccc1OC1CCOC1)c1cc[nH]n1 (stereo unspecified) | -18.84
Cc1ccc(-c2cc(CN3CCCC(Cn4cncn4)C3)on2)cc1 (stereo unspecified) | 8.833
O=C(NCC(O)c1ccoc1)Nc1c(F)cccc1F (stereo unspecified) | 6.365
CCc1cnc(N2CC[C@H]3[C@@H]2CCC(=O)N3c2ccccc2)nc1.O=C(O)C(F)(F)F | -28.43
Cc1cc(NC(=O)C2CCN(c3nnc(C)c(C)c3C#N)CC2)no1 | -12.4
O=C(c1cnco1)N1CCC(Cc2cnc3ccccc3c2)CC1 | 64.83
C/N=C1\c2cc3cc(OC)ccc3n2CCN1C.Cl | -3.392

Structure (SMILES) | Percent Effect [%]
COc1ccc(NC(=O)Cn2nc(C)c(C)cc2=O)cc1 | -2.402
CC(C)C(=O)Nc1cccc(OCC(=O)NCc2ccccc2F)c1 | 6.908
Cc1ccccc1OC1CCN(CC(=O)Nc2cn(C)nc2C)CC1 | 69.1
COc1cccc(CCC2CCCN(C(C)=O)C2)c1 (stereo unspecified) | 19.46
CN(C)CCNCCC(c1ccccc1)C1CCOC(C)(C)C1.O=C(O)C(=O)O (stereo unspecified) | 21.42
Cc1ccc(CCCC(=O)N(C)CCN2CCOCC2)cc1 | -37.37
Cc1cc(N2CCOCC2)ccc1NC(C)c1nc(C(C)C)no1 (stereo unspecified) | 72.08
CCCc1nc(N[C@H]2COC[C@@H]2N2CCCCC2)c2cnn(C)c2n1 | 6.118
CCc1nc(C2CCCN2C(=O)c2cc(Cl)c[nH]2)no1 (stereo unspecified) | 23.06
CCS(=O)(=O)Nc1cnn(Cc2cccc(F)c2)c1 | 14.06
O=C(c1cc(COc2ccc3c(c2)OCO3)[nH]n1)N1CC=CC1CO (stereo unspecified) | 46.2
Cc1nc2c(c(NCc3ccc(-c4ccccn4)s3)n1)CCNCC2 | 10.6
Cc1c(Cl)cccc1NC(=O)N1CCN(Cc2ccccn2)CC1 | 28.2
CC(C)c1nn(C)c(N(C)C)c1CNCC(O)c1ccccc1 (stereo unspecified) | 39.56
Cn1nccc1-c1ccc2nc(C3CCN(CC4CC4)CC3)nn2c1.O=C(O)C(F)(F)F.O=C(O)C(F)(F)F | -10.01
COc1cccc(CN(C)C(=O)CCC(=O)c2ccc(Cl)cc2)c1OC | 54.4
CCOc1ccc(Cc2c(O)nc(SC)n(-c3ccccc3)c2=O)cc1 | 8.957
CCCN1CCN(Cc2cc(Cl)cc(Cl)c2)[C@H]2CS(=O)(=O)C[C@H]21 | -17.23
CCOCCOC(C)C(=O)Nc1nccn1Cc1ccccc1 (stereo unspecified) | 4.045
CN1CCN(C(=O)c2nnc3ccc(Cl)cc3n2)CC1 | 64.7
Cc1cnc(-c2nc(NC3CC3)ncc2-c2cc(C)no2)cn1 | -18.55
Cn1ncc2c(N3CCN(CCO)CC3)nc(C3CCCC3)nc21 | 32.14
CC(C)CCN1CCN(CC(=O)Nc2ccc3nsnc3c2)CC1 | -1.569
O=C(NCCc1cc(N2CCOCC2)nc(NC2CC2)n1)C1CC1 | 33.35
Cc1cccc(CN2CCN(C(=O)c3cc(C4CC4)[nH]n3)CC2)c1 | 63.11
CC(C)c1cc(=O)[nH]c(-n2nc(C3CC3)cc2N)n1 | 108.3

Structure (SMILES) | Percent Effect [%]
Cc1cc2nccc(C3CCCN(C(=O)c4ccccc4F)C3)n2n1 (stereo unspecified) | 8.36
CC(C)NC(=O)Cc1cnc(-n2cccc2)s1 | 43.3
c1ccc(-c2nc(CNCCn3cccn3)cs2)cc1 | 46.8
CCC(C)N(C)C(=O)Nc1ccc(N2CCSCC2)cc1C (stereo unspecified) | 109
CSc1ncccc1C(=O)NCC(c1ccco1)N(C)C (stereo unspecified) | 23
O=C(c1ccco1)N1CCC(n2nc(-c3ccco3)ccc2=O)CC1 | 11.6
Cc1nc(N2CCCC2)nc2c1CCN(Cc1ccsc1)CC2.O=C(O)C(F)(F)F | 72.79
Cc1ccc(CN2CC[C@H]3OCC[C@@H](c4nc(C)no4)[C@H]3C2)cc1 | 12.84
Cc1ccc(-c2cc(C(F)(F)F)nc(N3CCOCC3)n2)s1 | 4.079
CSc1nccc(-c2cccc(-c3ccn(CC4COCCO4)n3)c2)n1 (stereo unspecified) | 71.9
O=C1CC[C@@H](CN(Cc2ccncc2)Cc2nc(-c3cccs3)no2)N1 | -23.52
Cc1nc(NC2CCCCC2)cc(C2CCCNC2)n1.Cl (stereo unspecified) | -33.64
CN(C)c1nc2n(c(=O)n1)CCN2C(=O)Nc1ccc(Cl)c(Cl)c1 | 104.9
Cc1ccc(C)c(S(=O)(=O)CCN2CCCC2Cn2cncn2)c1 (stereo unspecified) | 23.02
Cc1cn2nc(N3CCn4c(nnc4C(C)C)C3)sc2n1 | -4.534
Cc1noc(C)c1CN1CCC2(CC1)NC(=O)CC2c1cnn(C)c1 (stereo unspecified) | 47.68
CCNC(=O)c1ccc(NC(=O)N(C)Cc2cccn2C)c(C)c1 | 26.39
O=C(CC1CCCC1)NCCS(=O)(=O)N1CCN(c2ccccn2)CC1 | -6.415
CS(=O)(=O)N1CCN(c2cc(N3CCCC3CO)ncn2)CC1 (stereo unspecified) | 0.6089
Cc1ccc(F)cc1S(=O)(=O)Nc1cnc(N2CCCC2)nc1 | 13.98
CC(C)C[C@H](N)COc1cccc(F)c1Oc1ccc(Cl)cc1 | 107.4
O=C(NCCc1cccs1)C1(N2CCCCC2)Cc2ccccc2C1 | 15.22
COc1cc(C(=O)NS(=O)(=O)c2ccc(C#N)cc2)ccc1C | -19.49
